ADAM17 inh: ADAM17 inhibitors, primary screen, biochemical, QFRET; inhibition, % at 6.95 µM; Disintegrin and metalloproteinase domain-containing protein 17 (Homo sapiens), P78536; AID 720648, 2013; 0.83% of 370,000 active; recombinant ADAM17, EDANS/DABCYL FRET peptide cleavage;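 active = inhibition above the mean of compounds lying between control limits plus 3 SD, set per campaign, cut at about 8.5% in these data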
MPTP inh: mitochondrial permeability transition pore inhibitors, primary screen, biochemical, isolated mouse mitochondria, absorbance. Ca2+ swelling absorbance, 30 min. inhibition, % at 10 µM. AID 602449, 2012. 1.4% of 360,000 active;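 active = inhibition of 50% or more, scaled per plate between neutral and stimulator controls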
rCAG binder: binders of r(CAG) RNA repeats, primary screen, biochemical, fluorescence; r(CAG) RNA repeat, TO-PRO-1 dye displacement fluorescence; 1.3% of 370,000 active; inhibition, % at 3 µM;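 active = inhibition above the plate cutoff, the mean of all test compounds on that plate plus 3 SD, cut at about 35% in these data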;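 note: higher means more dye released from RNA so lower well fluorescence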
proKLK7 act: proKLK7 zymogen activators, primary screen, biochemical, fluorescence intensity. Kallikrein-7 (Homo sapiens), P49862. purified proKLK7, EDANS-DABCYL substrate fluorescence; 100% is mature enzyme control, 0% vehicle. activation, % at 7 µM. 0.9% of 370,000 active. AID 652039, 2013;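 active = activation above the mean of all tested compounds plus 3 SD, computed per campaign excluding outliers beyond control limits, cut at about 13% in these data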
ADAM10 inh: human ADAM10 inhibitors, primary screen, biochemical, QFRET, HTS; recombinant ADAM10, EDANS/DABCYL FRET peptide cleavage, 3 h; Disintegrin and metalloproteinase domain-containing protein 10 (Homo sapiens), O14672; 0.62% of 370,000 active; inhibition, % at 7 µM; AID 720582, 2013;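 active = inhibition above a per-campaign cutoff equal to the mean of compounds falling between control-based bounds plus 3 SD, cut at about 20% in these data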
DSG3 Ab inh: inhibitors of pemphigus antibody binding to DSG3, primary screen, biochemical, bead-based, flow cytometry, scFv-GFP; DSG3-coupled beads, scFv-anti-DSG3-GFP binding; hits give low values; binding (percent of control), % at 10 µM; 0.48% of 310,000 active; AID 588358, 2011;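 active = binding more than 3 SD below its plate's average and above zero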;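 note: hits lower antibody fragment binding to DSG3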
proKLK7 act conf: proKLK7 zymogen activators, confirmation, biochemical, fluorescence intensity, triplicate; activation, % at 7 µM; shares compounds with proKLK7 act; 68% of 3,200 active; purified proKLK7, EDANS-DABCYL substrate fluorescence; scaled: vehicle 0, mature enzyme 100;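 active = activation, as change over the incubation, above the mean of all tested compounds plus 3 SD, cut at about 13% in these data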
EDANS interfere: EDANS-DABCYL substrate optical interference, artefact control for kallikrein-7 zymogen activator project, biochemical, fluorescence intensity, high throughput; shares compounds with proKLK7 act; no enzyme, 4 h; solvent 0%, active enzyme control 100%; activation, % at 7 µM; 80% of 3,200 active; AID 686952, 2013;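 active = activation above the all-compound mean plus 3 SD, ignoring values outside control-based bounds, cut at about 4.8% in these data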;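 note: value is the 4 h activation minus the activation read at time zero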
EDANS interf: optically interferes with EDANS-DABCYL fluorescence, kallikrein-7 activator counter-screen. AID 720493. shares compounds with proKLK7 act. EC50, µM. EDANS-DABCYL peptide fluorescence interference, no enzyme. 20% of 250 active;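 active = compounds that raise the fluorescence signal in this interference counterscreen, with EC50 at or below 10 µM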;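 note: intact quenched peptide substrate alone read at 355 nm excitation and 520 nm emission; signal is fluorescence gain from T0 to T4 after four hours at room temperature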
Hits are given with their value; i = inactive; nt = not tested or not shown. Only some compounds are listed: those with a hit (about 4.7% of all), similar ones and a draw of the others.

SMILES	ADAM17 inh	MPTP inh	rCAG binder	proKLK7 act	ADAM10 inh	DSG3 Ab inh	proKLK7 act conf	EDANS interfere	others
COc1ccccc1Cc1c(-c2ccccc2)nc2ccc(Br)cn12	i	i	i	i	i	nt	nt	nt
CC[C@H](C)[C@H]1CNC(=O)C(=O)N1CC1CCN(CC(C)C)CC1	i	nt	i	i	i	nt	nt	nt
CC(C)OC(=O)CC(=O)CSc1nc2c(cc1C#N)CCCC2	i	i	i	20	i	i	71	77
CCN(CC)C(=O)COC(=O)c1cc(-c2ccco2)nc2ccccc12	i	i	i	74.1	i	i	20.3	17.2	EDANS interf=i
COc1cc2c(cc1OC)/C(=C/C#N)NC(C)(C)C2	i	i	i	19.3	i	i	i	13.5
COc1ccc(Nc2oc(-c3ccc(Cl)cc3)nc2C#N)cc1	i	i	i	i	i	i	nt	nt
N#C/C(=N/Nc1ccc([N+](=O)[O-])cc1)C(=N)N1CCCCC1	i	i	i	i	i	i	nt	nt
COC(=O)c1cc2c(s1)-c1ccccc1OC2	i	i	i	82	i	i	76	80
Cc1cc(C)c2c(n1)nn1c(C)c(CCC(=O)NCc3ccco3)c(C)nc21	i	i	i	15	i	i	i	i
COP(=O)(OC)c1nc(-c2cccc3ccccc23)oc1N1CCOCC1	i	i	i	77.4	i	i	63.0	64.4
CCOC(=O)N1CCc2[nH]c3ccc(C)cc3c2C1	i	i	i	16.6	i	i	22.8	23.5
O=c1[nH]c2cc3c(cc2cc1CN(Cc1nnnn1CC1CCCO1)C1CCCCC1)OCO3 (centres undefined)	i	i	i	50.9	i	i	i	i
O=S1(=O)c2ccc(N3CCSCC3)cc2Oc2ccccc2CN1Cc1cn(Cc2ccccc2C(F)(F)F)nn1	i	nt	i	i	i	nt	nt	nt
Cc1cc(Nc2cccc([N+](=O)[O-])c2)cc(=O)n1-c1cccc([N+](=O)[O-])c1	i	nt	i	i	i	nt	nt	nt
Fc1cccc(-c2c(-c3ccccc3)ncc3cc(F)ccc23)c1	i	i	i	i	i	i	nt	nt
COc1cc2c(cc1OC)CN(CC(O)c1ccccc1)CC2 (centres undefined)	i	i	i	96	i	i	56	74
CCCCN(CC)C(=O)c1cc2c(=O)n3cccc(C)c3nc2s1	i	i	i	i	i	i	nt	nt
CN(C)S(=O)(=O)c1cccc(NC(=O)CSc2nc3ccccc3[nH]2)c1	i	i	i	i	i	i	nt	nt
O=C(Nc1ccc2nc3ccccc3nc2c1)c1ccccc1	i	i	i	35.3	i	i	32.1	21.4	EDANS interf=i
COc1ccccc1C(=O)NCCOc1ccc(C)c(C)c1	i	i	i	i	i	i	nt	nt
CN1CCC[C@H]1CCNc1ccc2c(=O)c3ccccc3n(C)c2c1	i	i	i	49	i	i	84	80
CC(C)OC(=O)CC(=O)CSc1nc2c(c(-c3cccs3)c1C#N)CCC2	i	i	i	14.8	i	i	i	12.0
CCN1C(=O)c2cccc3c(S(=O)(=O)Nc4ccc(O)c(C(=O)O)c4)ccc1c23	i	i	i	i	i	i	nt	nt
CCOC(=O)C[n+]1ccc2c([nH]c3ccccc32)c1C	i	i	i	36.5	i	i	47.1	72.0
O=C(N/N=C/c1c[nH]c2ccccc12)c1[nH]c2ccc(Br)cc2c1-c1ccccc1	i	i	i	84	i	i	i	i
SMILES	ADAM17 inh	MPTP inh	rCAG binder	proKLK7 act	ADAM10 inh	DSG3 Ab inh	proKLK7 act conf	EDANS interfere	others
CC1(C(=O)NS(=O)(=O)c2ccccc2)CCN1C(=O)C1(c2ccc(Cl)cc2)CCC1 (centres undefined)	i	i	i	i	i	nt	nt	nt
COc1cc(OC)c(-c2nnc(-c3ccc(OC)c(OC)c3OC)o2)cc1OC	i	i	i	13	i	i	i	i
CC(C)OC(=O)N(C)C[C@@H]1OCc2cn(nn2)CCCC(=O)N([C@@H](C)CO)C[C@H]1C	i	i	i	i	i	i	nt	nt
CC(C)(C)NC(=O)Nc1ccc2nccnc2c1	i	i	i	64	i	i	70	77
Cc1ccccc1N(CC(=O)NC1CCCC1)C(=O)C1(C)CC(=O)N=C2C=CC(Cl)=CN21 (centres undefined)	i	i	i	16	i	i	33	39
Cc1ccc([C@@H]2C3COCC=C3C(C#N)=C(N)C2(C#N)C#N)o1 (some centres undefined)	i	i	i	13	i	i	53	50
Cc1ccc(N2CC(=O)N(NC(=O)c3sc4nc(C)cc(C)c4c3N)CC2=O)cc1	i	i	i	86.3	i	i	22.8	20.7
COC(=O)[C@@]12C[C@@H](CC(=O)NCc3ccc(OC)c(OC)c3)C(=O)N(CCc3ccc(OC)c(OC)c3)C1=CCC(C)(C)C2	i	i	i	i	i	nt	nt	nt
COCCNC(=O)C1(C)CCCN(C(=O)c2cc(C)on2)C1 (centres undefined)	i	i	i	i	i	nt	nt	nt
O=C(O)c1cc(S(=O)(=O)N2CCCCC2)sc1Cl	i	i	i	i	i	i	nt	nt
NC(=O)CC[C@H](NC(=O)c1ccc(F)cc1)C(=O)OCC(=O)Nc1c(F)c(F)c(F)c(F)c1F	i	i	i	i	i	i	nt	nt
C#CCNC(=O)C[C@H]1C[C@@]2(C(=O)OC)C(=C[C@H](C(C)(C)C)O[C@@H]2C)N(Cc2ccc(Cl)cc2Cl)C1=O	i	nt	i	i	i	nt	nt	nt
Cn1cc(C(=O)Nc2ccc(Cl)c(Cl)c2)cn1	i	i	i	i	i	i	nt	nt
CC(C)OC(=O)CC(=O)CSc1nc2c(cc1C#N)CCCCCC2	i	i	i	17.9	i	i	70.1	76.8
CCN1C(=O)[C@H]2[C@@H](c3ccc(-c4ccc(OC)cc4)c(OC)c3)N3CCCC[C@@]3(C(=O)OC)[C@H]2C1=O	i	i	i	i	i	i	nt	nt
C[C@@H]1CN([C@@H](C)CO)C(=O)c2cc(NS(C)(=O)=O)ccc2O[C@H]1CN(C)Cc1ccc(Oc2ccccc2)cc1	i	i	i	i	i	i	nt	nt
COc1cccc(Oc2coc3c(CN4CCOCC4)c(O)ccc3c2=O)c1	i	i	i	181	i	i	64	61
O=C(O)c1cccc(NS(=O)(=O)c2ccc(C3CCCCC3)cc2)c1	nt	i	nt	nt	nt	i	nt	nt
Cc1oc2cc(O)ccc2c(=O)c1Oc1ccccc1	i	i	i	54	i	i	74	75
